# Test results as given in the antibiotic and cytotoxicity screens of Wong et al. (2023).
# The campaign covered roughly 39,000 compounds. About 500 (1.3%) were called active. For the sample, actives were picked, then their nearest neighbours and some compounds at random.
# System: S. aureus RN4220
# Experiment: growth inhibition call (relative growth <= 0.2)
# Conditions: 50 µM
row,SMILES,growth inhibition call
1,C[C@H](CO)N1C[C@H](C)[C@H](CN(C)C(=O)Cc2cccnc2)Oc2cc(-c3cncnc3)ccc2S1(=O)=O,inactive
2,Cc1onc(-c2c(Cl)cccc2Cl)c1C(=O)NC1C(=O)N2C1SC(C)(C)C2C(=O)[O-].[Na+] (stereo unspecified),active
3,O=C(C[C@H]1CC[C@@H]2[C@H](COC[C@@H](O)CN2C(=O)Nc2cccc(Cl)c2)O1)NCCCN1CCOCC1,active
4,CC(=O)Nc1ncc([N+](=O)[O-])s1,inactive
5,N=C(N=C(N)N)NCCc1ccccc1,inactive
6,C[C@@H]1[C@@H](c2ccccc2)OC(=O)[C@@H]2[C@H]3C(=O)N([C@@H](C)CO)[C@@H]4C(=O)N(Cc5ccccc5)CC=C[C@]34O[C@@H]2/C=C/CCC(=O)N1C,inactive
7,C[C@@H]1CN([C@@H](C)CO)S(=O)(=O)c2ccc(C#CCN(C)C)cc2O[C@H]1CN(C)Cc1cccnc1,inactive
8,COc1ccc2c3c([nH]c2c1)[C@H](CO)N(Cc1ccc(cc1)Cl)C[C@]13CN(CCc2ccccc2)C1,active
9,C[C@@H]1CCCCO[C@@H](CN(C)C(=O)Nc2ccc(C(F)(F)F)cc2)[C@H](C)CN([C@H](C)CO)C(=O)c2cc(N(C)C)ccc2O1,inactive
10,C[C@H](CO)N1C[C@H](C)[C@@H](CN(C)C(=O)Nc2ccc3c(c2)OCCO3)OCc2cn(nn2)CCCC1=O,inactive
11,CNC[C@H]1Oc2ccc(NS(=O)(=O)c3cn(C)cn3)cc2CC(=O)N([C@H](C)CO)C[C@@H]1C,inactive
12,CC(C)NC(=O)N(C)C[C@@H]1OCCCC[C@@H](C)Oc2ccc(NS(C)(=O)=O)cc2C(=O)N([C@@H](C)CO)C[C@H]1C,inactive
13,COCCn1cc2c(n1)[C@H](CNC(=O)CS(C)(=O)=O)OCC2,inactive
14,Cc1cc(O[C@@H](CCC(F)(F)F)c2ccc(C(=O)NCCC(=O)O)cc2)cc(C)c1-c1ccc(C(C)(C)C)cc1,active
15,Cc1ccc(S(=O)(=O)N(C)C[C@@H]2Oc3ccc(NS(=O)(=O)c4ccc(F)cc4)cc3CC(=O)N([C@H](C)CO)C[C@@H]2C)cc1,inactive
16,C[C@H](CO)N1C[C@H](C)[C@@H](CN(C)C(=O)NC2CCCC2)Oc2cc(Br)ccc2S1(=O)=O,inactive
17,COc1ccc(NC(=O)N(C)C[C@@H]2Oc3c(NC(=O)Nc4ccc(C(F)(F)F)cc4)cccc3C(=O)N([C@@H](C)CO)C[C@@H]2C)cc1,active
18,O=C(C[C@H]1CC[C@H]2[C@@H](COC[C@@H](O)CN2C(=O)Nc2ccc(Cl)cc2)O1)NCCc1ccncc1,inactive
19,CNC[C@@H]1Oc2cc(C#CCN(C)C)ccc2S(=O)(=O)N([C@@H](C)CO)C[C@@H]1C,inactive
20,Cc1cc(C(=O)O)n[nH]1,inactive
21,O=C(c1cccnc1)N1C[C@H]2[C@@H](c3ccccc31)[C@H](CO)N2C(=O)CN1CCOCC1,inactive
22,CCOC(=O)[C@H]1CN(C(C)(C)C)C(=O)C1=O,inactive
23,CC(C)NC(=O)N(C)C[C@H]1Oc2ccc(NC(=O)NC3CCCCC3)cc2CC(=O)N([C@H](C)CO)C[C@H]1C,inactive

row,SMILES,growth inhibition call
1,Cc1ccc(C(C)C)cc2c(C)ccc1-2,inactive
2,N[C@H]1CCN(c2nc3c(cc2F)c(=O)c(C(=O)O)cn3-c2ccc(F)cc2F)C1,active
3,CC1OC(OC2C(Oc3cc(O)c4c(c3)OC(c3ccc(O)cc3)CC4=O)OC(CO)C(O)C2O)C(O)C(O)C1O (stereo unspecified),inactive
4,CC1(C)S[C@@H]2[C@H](NC(=O)[C@H](N)c3ccc(O)cc3)C(=O)N2[C@H]1C(=O)O,active
5,Cc1ccc(S(=O)(=O)N(C)C[C@@H]2Oc3c(NC(=O)c4cnccn4)cccc3C(=O)N([C@@H](C)CO)C[C@H]2C)cc1,inactive
6,Cc1ccc(S(=O)(=O)N(C)C[C@@H]2OCCCC[C@@H](C)Oc3ccc(NC(=O)Nc4ccc(F)cc4)cc3C(=O)N([C@H](C)CO)C[C@H]2C)cc1,inactive
7,CN(C)C(=O)C[C@@H]1CC[C@@H](NC(=O)C2CC2)[C@@H](CO)O1,inactive
8,CC1CCc2c(N3CCC(O)CC3)c(F)cc3c(=O)c(C(=O)O)cn1c23 (stereo unspecified),inactive
9,NC(CO)C(=O)O (stereo unspecified),inactive
10,O=C(NO)c1cn(CC(=O)N2CCC3(CC2)C(=O)NCN3c2ccccc2)nn1,inactive
11,O=C(C[C@H]1CC[C@@H]2[C@H](COC[C@H](O)CN2C(=O)Nc2cccc(Cl)c2)O1)NCCCN1CCOCC1,inactive
12,CCCCc1oc2ccccc2c1C(=O)c1cc(I)c(OCCN(CC)CC)c(I)c1,inactive
13,COc1ccc(NC(=O)N(C)C[C@@H]2OCCCC[C@H](C)Oc3ccc(NC(=O)C4CCCCC4)cc3C(=O)N([C@H](C)CO)C[C@H]2C)cc1,inactive
14,COc1ccc(NC(=O)N(C)C[C@@H]2OCCCC[C@H](C)Oc3ccc(NC(=O)c4ccccc4)cc3C(=O)N([C@@H](C)CO)C[C@@H]2C)cc1,inactive
15,CNC(=O)Cn1c(=O)c2c(OC)c(C)cnc2n(C)c1=O,inactive
16,CCCCc1nc(-c2ccc(OCCCN(CC)CC)cc2)cn1-c1ccc(Oc2ccc(Cl)cc2)cc1,active
17,Cn1cnc(CCNC(=O)C[C@@H]2CC[C@H]3[C@@H](COC[C@H](O)CN3C(=O)Nc3ccc(C(F)(F)F)cc3)O2)c1,inactive
18,O=C(C[C@H]1CC[C@H]2[C@@H](COC[C@@H](O)CN2C(=O)Nc2ccc(Cl)c(Cl)c2)O1)NCc1ccncc1,inactive
19,C[C@H](O)C#Cc1ccc2c(c1)O[C@H](CN(C)C(=O)c1ccccc1)[C@@H](C)CN([C@H](C)CO)S2(=O)=O,inactive
20,NCC1CCC(N)C(OC2C(N)CC(N)C(OC3OC(CO)C(O)C(N)C3O)C2O)O1 (stereo unspecified),inactive
21,Cc1noc(C)c1S(=O)(=O)Nc1ccc2c(c1)C(=O)N([C@H](C)CO)C[C@H](C)[C@H](CN(C)S(=O)(=O)c1c(C)noc1C)O2,inactive
22,C[C@@H]1CN([C@@H](C)CO)C(=O)Cc2cc(NC(=O)CCCN(C)C)ccc2O[C@H]1CN(C)S(C)(=O)=O,inactive
